Measurements reported in PubChem BioAssay (NCI).
The panel holds about 83,000 compounds, 20% with a hit somewhere; the sample as a whole holds those more often.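 In brief: 96-well plates, 48 h treatment, single concentration, percent growth endpoint.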 Unmarked numbers belong to inactive results. Active and inactive are the calls of the source. The calls were made as follows: active = growth percent below 10; inactive = the rest.

How the values were obtained:
Test in all cases: NCI-60 one-dose screen, 48 h (100 = growth as untreated, 0 = no growth, -100 = all killed)
Conditions in all cases: 10 µM unless noted
BT-549 breast = test system: BT-549 breast
MDA-MB-435 melanoma = test system: MDA-MB-435 melanoma
SW-620 colon = test system: SW-620 colon
MCF7 breast = test system: MCF7 breast
HCT-116 colon = test system: HCT-116 colon
HCC-2998 colon = test system: HCC-2998 colon
KM12 colon = test system: KM12 colon

| SMILES | growth (BT-549 breast) | growth (MDA-MB-435 melanoma) | growth (SW-620 colon) | growth (MCF7 breast) | growth (HCT-116 colon) | growth (HCC-2998 colon) | growth (KM12 colon) |
| --- | --- | --- | --- | --- | --- | --- | --- |
| CCOC(=O)C1=NN(c2ccc(Cl)cc2)C2C3N(c4ccc(Cl)cc4)N=C(C(=O)OCC)N3c3ccccc3N12 (centres undefined) | 123% | 100% | 110% | 85.7% | 87.9% | 97.5% | 103% |
| c1ccc(-c2nnc(Nc3nnc(-c4ccccc4)s3)s2)cc1 | 106% | 106% | 98% | 67.6% | 97.9% | 108% | 113% |
| Oc1ccc(Cc2ccc(O)c(C3CC(c4ccc(Cl)cc4)=NN3)c2)cc1C1CC(c2ccc(Cl)cc2)=NN1 (centres undefined) | 36.2% | 3.35% (active) | 13.6% | 17.5% | 1.4% (active) | 11.3% | 12% |
| O=C1C(Cl)=C(N=Nc2c(Cl)c(O)c3ccccc3c2O)C(=O)c2ccccc21 | 62% | -31.7% (active) | 90% | 62.6% | 70.4% | 74.4% | 86.4% |
| Nc1ccc(S(=O)(=O)Nc2ncccn2)cc1 | 119% | 108% | 105% | 101% | 113% | 104% | 108% |
| CCOC(=O)/C=C(/C)Sc1cc(O)c2ccccc2c1O | -37.1% (active) | -82.2% (active) | -40.2% (active) | -75.9% (active) | 122% | 17.3% | 3.07% (active) |
| COc1ccc(-c2cnnn2-c2cc(OC)c3c(c2)OCO3)cc1 | 34.8% | -57.5% (active) | 26.5% | 17.8% | 13.6% | -2.25% (active) | 11.8% |
| CCN(CC)CCCNCCCNc1cc(OC)cc2cccnc12 | 100% | 103% | 38.7% | -46.8% (active) | 86.5% | 83.7% | 78.8% |
| CCC(CC)NCCCCCNc1cc(OC)cc2cccnc12 | 88% | 107% | 95.4% | 58.4% | 90.5% | 117% | 98.6% |
| C=C(C)[C@@H]1C[C@H](O)Cc2cc(Cl)cc(Cl)c2N1 | 105% | 105% | 105% | 103% | 99.5% | 105% | 107% |
| COc1ccc(-c2cncn2-c2ccc(-c3nc4cc(OC)c(OC)c(OC)c4s3)cc2)cc1N | 31.5% | 47.6% | 63.6% | 39.9% | 36.3% | 80.5% | 51.8% |
| Cc1cc2cn3c4cccnc4[nH]c(=O)c3c2cc1C | 73.2% | -20.7% (active) | -29.5% (active) | -36.9% (active) | -85.3% (active) | 60% | 13.1% |
| Cc1cc(C)n2nc(SCC(=O)Nc3sc4c(c3C(N)=O)CCC4)nc2n1 | 99.6% | 108% | 100% | 107% | 97.2% | 118% | 114% |
| Cc1ccc(C=C2C(Cl)=C(Cl)C(Cl)=C2Cl)cc1 | -31.3% (active) | -61.9% (active) | -77.9% (active) | -23.8% (active) | -100% (active) | -94.8% (active) | -79.6% (active) |
| COc1ccc2c(c1)/C(=C\c1c[nH]c3ccc(F)cc13)C(=O)N2 | 106% | 91.5% | 107% | 60.3% | 80% | 92.7% | 21.1% |
| COc1ccc(-c2oc3cc(O)c(OC)c(O)c3c(=O)c2OC)cc1O | -4.89% (active) | -45.9% (active) | 19.2% | 19% | 2.2% (active) | 90.1% | 2.13% (active) |
| Cc1ccccc1NC(=O)c1cc2ccccc2cc1O | -0.275% (active) | 28.6% | 47.2% | 80.5% | 30.3% | 81.5% | 23.4% |
| COc1cc(NC(=O)c2cc3ccccc3cc2O)c(OC)cc1Cl | -24.3% (active) | 3.67% (active) | 17.5% | 2.91% (active) | -21.3% (active) | -40.4% (active) | 5.63% (active) |
| c1ccc(Nc2nnc(-c3cc(-c4cccnc4)n(-c4ccccc4)n3)s2)cc1 | 85.8% | 80.7% | 97.1% | 95.7% | 76.8% | 72.5% | 60.3% |

| SMILES | growth (BT-549 breast) | growth (MDA-MB-435 melanoma) | growth (SW-620 colon) | growth (MCF7 breast) | growth (HCT-116 colon) | growth (HCC-2998 colon) | growth (KM12 colon) |
| --- | --- | --- | --- | --- | --- | --- | --- |
| Oc1[nH]c2ccc(Cl)cc2c1/C=c1/ccc2c(c1)N=C(c1ccc(C(F)(F)F)cc1)N=2 | 88.4% | 42.7% | 84.3% | 27.6% | 50.1% | 61.5% | 45.4% |
| O=C(O)c1ccc(NC(=O)c2cccc(Nc3ccnc(C(F)(F)F)c3)c2)cc1 | 95.8% | 106% | 103% | 96.8% | 95% | 104% | 107% |
| c1coc([C@@H]2C[C@@H]3Cc4ccc5ccccc5c4N2O3)c1 | 105% | 103% | 103% | 84.6% | 99.2% | 107% | 107% |
| Clc1ccccc1[C@@H]1C[C@@H]2Cc3cc(Br)c4ccccc4c3N1O2 | 50.1% | -32% (active) | 16.6% | 12.7% | 20.3% | 56.4% | 33.5% |
| COc1ccc2c(c1)[nH]c(=O)c1c3cc(OC)c(OC)cc3cn21 | 10.5% | -20.3% (active) | 31.7% | 17.5% | -18.8% (active) | 25.8% | -33% (active) |
| C/C(=C\CCc1ccoc1)CC/C=C(\C)CCCN1CCC(CO)CC1 | 54.2% | 44.2% | 18.2% | 28.9% | 31% | 46.5% | 44.6% |
| CN1CCN(Cc2ccc(NC(=O)c3[nH]ncc3Nc3ccnc4ccnn34)cc2)CC1 | 74.1% | 56.1% | 70.1% | 35.9% | 33.7% | 68.7% | 32.7% |
| CCSc1nnc2n(Cc3ccccc3)c(=O)c3c(C)c(C(N)=O)sc3n12 | 88.9% | 105% | 109% | 96.8% | 100% | 101% | 105% |
| CCc1[nH]nc(-c2ccc(OC)cc2)c1-c1ccccc1OCCN(CC)CC | 87.7% | 101% | 104% | 93.2% | 83.9% | 103% | 106% |
| Nc1ccc(C2=Nc3cccc4cccc(c34)S2)cc1 | 83.4% | 98.3% | 97.2% | 45.2% | 81.7% | 61.4% | 76.5% |
| COc1ccc2c(c1)C(=O)c1c-2c(=O)n(CCCCCCC(=O)NO)c2ccccc12 | 23.4% | -14.1% (active) | -27.4% (active) | 5.92% (active) | -55.8% (active) | -39.6% (active) | 10.9% |
| CC[N+](C)(CC)CCCC(C)Nc1ccnc2cc(Cl)ccc12 (centres undefined) | 117% | 108% | 106% | 96.4% | 110% | 119% | 102% |
| Cc1cc(Cl)ccc1Nc1nc(C(F)(F)F)ccc1C(=O)NCC(=O)N/N=C/c1c(Cl)cccc1Cl | 85.5% | 79.6% | 80.3% | 56.2% | 57.7% | 92.9% | 50.4% |
| Cn1c(N)c(N=O)c(=O)[nH]c1=O | 93.5% | 108% | 107% | 106% | 104% | 118% | 99% |
| Cc1ccccc1-c1cc(Cc2ccccc2O)c(=O)[nH]n1 | 112% | 109% | 116% | 103% | 93.5% | 124% | 98.1% |
| CC1=CC(=O)C(C(C)=Nc2ccccc2Cl)C(=O)O1 (centres undefined) | 121% | 111% | 91.6% | 118% | 100% | 119% | 108% |
| CN1C(=O)C(=Cc2cn(Cc3ccccc3)c3ccc(Br)cc23)C(=O)N(C)C1=O | 102% | 102% | 108% | 87% | 101% | 107% | 102% |
| COc1cc2c(c(OC)c1OC)-c1ccc(NN(C(=O)c3ccccc3)C(=O)c3ccccc3)c(=O)cc1[C@@H](NC(C)=O)CC2 (tested in a mixture with another compound) | 37.3% | -68.8% (active) | 17.1% | 24% | 12.1% | 6.05% (active) | 9.8% (active) |
